Reference: PubChem BioAssay (NCI)
About 79,000 compounds went through this panel and 15% of them were active in at least one assay; those are over-represented in the sample as a whole. No stated cut-off is given here; in the data, active means growth inhibition above about 70%; inactive means the rest. Where a SMILES comes first, the peptide text is derived from it. The star is where a group is joined. Cbz = O=C(OCc1ccccc1)*

Tests used:
[1] = NCI Yeast Anticancer Drug Screen. Data for the rad50 strain (AID 155);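 further: 0% = growth of vehicle-only cultures of the same strain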; details: S. cerevisiae rad50 strain growth inhibition; at 50.0 µM; hits give high values
In short: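 Yeast carrying a defined DNA repair defect were exposed to test compounds, and growth was compared with vehicle-treated controls to give percent inhibition.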

[2] = NCI Yeast Anticancer Drug Screen. Data for the mec2-1 strain (AID 157); details: S. cerevisiae mec2-1 strain, at 50.0 µM, hits give high values
In short: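 Test agents were screened against the mec2-1 yeast strain, with defined DNA repair or cell cycle alteration. Growth was scored as inhibition against vehicle-only controls.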

[3] = NCI Yeast Anticancer Drug Screen. Data for the sgs1 mgt1 strain (AID 161);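 further: 0% = growth of cultures given vehicle only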; details: S. cerevisiae sgs1 mgt1 strain, at 50.0 µM, hits give high values
In short: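 Mutant yeast exposed to compound; growth scored against vehicle-only wells.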

[4] = NCI Yeast Anticancer Drug Screen. Data for the cln2 rad14 strain (AID 165);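 further: 0% = growth equal to vehicle treated cultures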; details: S. cerevisiae cln2 rad14 strain, at 50.0 µM, hits give high values
In short: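 Growth of compound-exposed yeast (cln2 rad14 genotype) measured and expressed as inhibition relative to vehicle.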

[5] = NCI Yeast Anticancer Drug Screen. Data for the bub3 strain (AID 167); details: S. cerevisiae bub3 mutant strain, at 50.0 µM, hits give high values
In short: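 Compounds were applied to a genetically altered yeast strain carrying a cell-cycle control defect. Growth inhibition was scored against vehicle-treated controls.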

[6] = NCI Yeast Anticancer Drug Screen. Data for the mlh1 rad18 strain (AID 175); details: S. cerevisiae mlh1 rad18 strain growth inhibition; at 50.0 µM; hits give high values
In short: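 In this whole-cell yeast screen, a strain with altered DNA damage repair is challenged with compound, and its growth is measured against matched vehicle-treated controls.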

Measured: growth inhibition

OCCc1ccccc1CCO
inactive: [1] -29.6% | [2] -17.8% | [3] -13.2% | [4] -16.9% | [5] -5.4% | [6] 8.5%

COC(=O)Nc1cn2cc(C(=O)c3cccs3)ccc2n1
inactive: [1] -2.5% | [2] -21.5% | [3] -9.95% | [4] -10.5% | [5] -42% | [6] -53.2%

CCOC(=O)C1C(=O)N(O)c2cnccc21 (configuration not stated)
inactive: [1] -1.9% | [2] -16.6% | [3] -12.5% | [4] -12.2% | [5] 15% | [6] 8.35%

CN1C(=O)CCC1(O)C1C=CC=CC1 (configuration not stated)
inactive: [1] 16.8% | [2] 7.55% | [3] 1.75% | [4] 16.9% | [5] -4.9% | [6] -2.85%

CCC(=O)C(C)C(=O)C(=O)NCCNC(=O)C(=O)C(C)C(=O)CC (configuration not stated)
inactive: [1] 19.9% | [2] -1.3% | [3] 2.75% | [4] -16.6% | [5] -8.5% | [6] -25.6%

O=C(OCc1ccccc1CN1CCOCC1)c1ccccc1
inactive: [1] 2.55% | [2] 16.4% | [3] 9.5% | [4] -11.9% | [5] -15.8% | [6] 8.3%

CN(c1ccccc1)c1ccc([N+](=O)[O-])cc1[N+](=O)[O-]
inactive: [1] 7.4% | [2] -1.3% | [3] -8% | [4] 3.25% | [5] 0.8% | [6] -11.9%

CSc1ccc(NC(=O)Nc2cc(C)ccn2)cc1
inactive: [1] 5.8% | [2] -11.1% | [3] -45.7% | [4] -37.8% | [5] -61% | [6] 10.6%

CCC1(CC)C(=O)C(CC)(CC)C1=O
inactive: [1] 44.5% | [2] 28.1% | [3] 38% | [4] 20.9% | [5] 39.1% | [6] 6.55%

CNC(=O)OCc1c(COC(=O)NC)c(-c2ccc(F)cc2)n2c1CCC2
inactive: [1] 23.8% | [2] 12.7% | [3] -15.9% | [4] 18.7% | [5] 7.55% | [6] 52.6%

CCOC(=O)/C(C#N)=C/Nc1ccncc1
inactive: [1] 2.95% | [2] -12.4% | [3] 16.2% | [4] 11.6% | [5] 4.25% | [6] 16%

COc1ccc(/C=C2\N=C(c3ccccc3)OC2=O)c(Br)c1OC(C)=O
inactive: [1] -20.1% | [2] 0.7% | [3] -12.7% | [4] -12.3% | [5] -0.8% | [6] 14.3%

O=C(OC1(c2ccccc2)OC(=O)c2ccccc21)c1ccccc1C(=O)c1ccccc1 (configuration not stated)
inactive: [1] -6.65% | [2] 2.45% | [3] -12.1% | [4] 3.45% | [5] 3.4% | [6] -25.9%

O=C1CCC2(c3ccc(Cl)cc3)SCCN12 (configuration not stated)
inactive: [1] 5.8% | [2] -20.5% | [3] -6.85% | [4] 2.75% | [5] 31.8% | [6] -0.15%

COC(=O)[C@@H]1Cc2ccc(OC)c(c2)OCCC(=O)N1
inactive: [1] -37% | [2] 0% | [3] 21.7% | [4] -2.95% | [5] -13% | [6] -12.2%

COc1cc(C=O)c([N+](=O)[O-])cc1OC
inactive: [1] 14.2% | [2] -20.7% | [3] 18.2% | [4] 20.9% | [5] -8.5% | [6] -8.85%

C=CCOC(=O)c1ccccc1O
inactive: [1] 12.9% | [2] -12.1% | [3] -13.3% | [4] -0.9% | [5] -21.2% | [6] 12.8%

COC1OC2COC(C2O)C1OS(=O)(=O)c1ccc(C)cc1 (configuration not stated)
inactive: [1] -3.2% | [2] 9.7% | [3] 9.2% | [4] -46.1% | [5] -12.3% | [6] -13.3%

C=C(C)COc1ccc2c(c1)CCC1C2CCC2(C)C1CCC2(C)O (configuration not stated)
inactive: [1] 21% | [2] 0.45% | [3] 3.75% | [4] 17.6% | [5] -0.9% | [6] 6.6%

CC(C)Oc1ccc(N2C(=O)C(C)CNC2=S)cc1 (configuration not stated)
inactive: [1] -13.9% | [2] -1.9% | [3] -1.3% | [4] 4.9% | [5] 6.4% | [6] -8.55%

Cn1c2ccccc2c2oc(CO)cc(=O)c21
inactive: [1] 13.2% | [2] 0.4% | [3] 5.8% | [4] 23.9% | [5] 10.4% | [6] 19.3%

O=[N+]([O-])c1ccc(CCCn2cnc3c(Cl)ncnc32)c([N+](=O)[O-])c1
inactive: [1] 15% | [2] 0.95% | [3] 7.95% | [4] -1.45% | [5] 1.2% | [6] -10.6%

Cc1ccc(C(=O)C(c2nc3n(c2O)/C(=N/C(=O)Nc2ccc(Cl)cc2)N=N3)c2nc3n(c2O)/C(=N/C(=O)Nc2ccc(Cl)cc2)N=N3)cc1
inactive: [1] -44.1% | [2] -29.2% | [3] -27.2% | [4] -39% | [5] -29.1% | [6] -25.4%

NC1C2C=CC(C2)C1C(=O)O (configuration not stated)
inactive: [1] -0.65% | [2] -0.25% | [3] -50.4% | [4] 4% | [5] -26.6% | [6] -17.3%

CC(=O)Nc1ccc(/C=C/c2csnn2)cc1
inactive: [1] -7.8% | [2] 7.7% | [3] 11.9% | [4] 8.7% | [5] -4.45% | [6] -3.2%

CCC1C(=O)Nc2ccccc21 (configuration not stated)
inactive: [1] 16.4% | [2] 16.9% | [3] 1.3% | [4] 7.85% | [5] 13.8% | [6] 8.5%

C=C(CCCC(C)OC(C)OCC)[Si](C)(C)C (configuration not stated)
inactive: [1] -26.2% | [2] -52% | [3] -20.6% | [4] -7.15% | [5] -23.6% | [6] -37.9%

COc1ccccc1NC(=O)C(Cc1ccccc1)NC(C)=O (configuration not stated)
inactive: [1] 25.2% | [2] 3.7% | [3] -1.85% | [4] -51.5% | [5] 8.2% | [6] 2.65%

COC(=O)c1cn[nH]c1CC(N)=O
inactive: [1] 35.9% | [2] 11.5% | [3] 25.1% | [4] -17.1% | [5] 12.3% | [6] 19.9%

CN(Cc1ccccc1)C(=O)/C=C/c1ccccc1
inactive: [1] 9.8% | [2] 22.1% | [3] 26.4% | [4] 2.85% | [5] 27.2% | [6] 14.8%

Cc1ncc([N+](=O)[O-])n1CCNC(=O)CCCn1cnc([N+](=O)[O-])n1
inactive: [1] -17.8% | [2] -34% | [3] -15.8% | [4] -17.4% | [5] -27.9% | [6] -38.9%

O=C(O)C(Cc1ccccc1)C(=O)O.[NH2-].[NH2-].[Pt+2]
inactive: [1] -11.7% | [2] -0.95% | [3] 10.9% | [4] 13.1% | [5] 1.25% | [6] 24.2%

C=CCCN=C(SC)SC
inactive: [1] 3.8% | [2] 20.9% | [3] 16.2% | [4] -11.1% | [5] -0.9% | [6] 4.4%

CC(C)NC(=O)C1C2CCC(C2)C1C(=O)NC(C)C (configuration not stated)
inactive: [1] 3.55% | [2] -1% | [3] 2.35% | [4] -28.4% | [5] -0.3% | [6] -7.25%

OC1CCCC2CCCC12 (configuration not stated)
inactive: [1] 1% | [2] 1.15% | [3] -8.1% | [4] 15.4% | [5] 16.4% | [6] -5.75%

COC(=O)c1cc(Cl)ccc1Br
inactive: [1] 17.4% | [2] 14.1% | [3] -0.05% | [4] 14.8% | [5] -3.85% | [6] 43%

CC(NC(=O)C(NC(=O)OCc1ccccc1)C(C)C)C(=O)NCC(=O)O (stereo not drawn) (Cbz-Val-Ala-Gly-OH; configuration not given here)
inactive: [1] -0.05% | [2] -23.2% | [3] -9.9% | [4] 19.8% | [5] 7.1% | [6] -4.45%

COc1cc2c[n+](C)c3c(c2cc1OC)Cc1cc2c(cc1-3)OCO2
inactive: [1] -27.5% | [2] -13.2% | [3] 1.8% | [4] 18.9% | [5] -14.7% | [6] 6.25%

CC1CC=CCC1C1OCCO1 (configuration not stated)
inactive: [1] 3.95% | [2] 1.6% | [3] 3.45% | [4] 10.2% | [5] 16.4% | [6] -2.7%

CCCC(=O)Oc1ccc(Cl)cc1
inactive: [1] 12.9% | [2] -4.45% | [3] 1.35% | [4] 20.1% | [5] 1.45% | [6] -6.65%

COc1ccc(C2=C/C(=C/c3cccs3)C(=O)O2)cc1
inactive: [1] -14.2% | [2] 1.45% | [3] -0.15% | [4] -36.9% | [5] 3.75% | [6] 0.15%

O=C1COCCO1
inactive: [1] 2.45% | [2] -8.55% | [3] 6.45% | [4] -14% | [5] -6.55% | [6] -19.5%
